Measurements taken from PubChem BioAssay.
The source made the active and inactive calls. Unless noted, no stated cut-off is given here; in the data, active means inhibition above about 80%; inactive means the rest.

Tests used:
[1] = growth inhibition, single agents and combos, UWB1.289, cell-based, BGB or cisplatin combos, synergistic combos for chromothripsis tumors (AID 1671456); settings: UWB1.289 ovarian carcinoma cells, stronger effect = higher value;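 further: cells exposed to compound for four days; 0% = vehicle DMSO and 100% = killing by high DMSO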
[2] = growth inhibition, single agents and combos, LFS_MB_2R, cell-based, cisplatin combos, synergistic combos for chromothripsis tumors (AID 1671457); settings: LFS_MB_2R medulloblastoma cells, stronger effect = higher value;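 further: cells exposed to compound for four days before readout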
[3] = growth inhibition, MDA-MB-436, cell-based, BGB or cisplatin combos, synergistic combos for chromothripsis tumors (AID 1671458; call rule not given here;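 further: cells exposed for 96 hours; 0% = vehicle DMSO and 100% = killing by high DMSO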); settings: MDA-MB-436 breast carcinoma growth inhibition, drug combinations, stronger effect = higher value
[4] = UWB1.289_BRCA1 ovarian cancer growth, cell-based, BGB or cisplatin combinations (AID 1671459); settings: UWB1.289 BRCA1 ovarian carcinoma, drug combinations, stronger effect = higher value
[5] = drug combination toxicity in non-malignant astrocytes – cell-based, BGB or cisplatin IC20 combos, cytotoxicity control for chromothriptic childhood tumor combination screen (AID 1671460); settings: Human astrocytes, viability inhibition, drug combinations, at 0.5 µM, stronger effect = higher value;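 further: cells exposed to compounds for 96 hours before viability readout; 0% = vehicle and 100% = killing control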
[6] = BT084 cell growth, single and combined drugs, ICGC_MB145, cisplatin and BGB IC40 combos (AID 1671461); settings: BT084 medulloblastoma cells, drug combinations, stronger effect = higher value;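 further: cells exposed to drugs for 96 hours; 0% = vehicle DMSO and 100% = high DMSO full killing control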
[7] = RCMB18 cell growth, single agent and combined, cisplatin and BGB IC40 combos (AID 1671462); settings: RCMB18 medulloblastoma cells, stronger effect = higher value;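 further: cells exposed to compound for four days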
[8] = CRL1545 cell growth, single agent and combined, cisplatin and BGB IC20 combos (AID 1671464); settings: CRL1545 osteosarcoma cells, stronger effect = higher value;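 further: cells exposed to compound for 96 hours before readout; 0% = vehicle DMSO and 100% = high DMSO killing control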
[9] = test system: F380Y; assay: BK channel mutant inhibitors and activators – cell-based, U2OS BacMam, thallium flux, beta subunits, selectivity assay, profiling panel (AID 1259406;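 active means thallium flux through the channel raised or lowered by more than 3 SD from vehicle-only wells, actives on both sides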;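 further: initial slope of Thallos dye fluorescence rise after thallium is added; log ratio against the mean of 0.3% DMSO vehicle wells on the same plate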); settings: U2OS BacMam BK variants, at 30 µM
[10] = test system: F380Y/beta1; assay: as above; settings: U2OS BacMam BK variants, at 30 µM
[11] = measured here: inhibition with BGB combination, at 0.05 µM
[12] = measured here: inhibition with cisplatin combination, at 0.05 µM
[13] = measured here: combination with cisplatin, at 0.5 µM
[14] = measured here: combination with cisplatin, at 5 µM
[15] = measured here: BGB combination, at 0.5 µM
[16] = measured here: BGB combination, at 5 µM
[17] = measured here: cisplatin combination, at 0.5 µM
[18] = measured here: cisplatin combination, at 5 µM
[19] = BGB combination, concentration series, at 5 µM
[20] = cisplatin combination, concentration series, at 5 µM
[21] = measured here: combo with BGB IC20
[22] = measured here: combo with cisplatin IC20
[23] = cisplatin combination, at 0.5 µM
[24] = measured here: BGB IC40 combination 0.05 uM, at 0.05 µM
[25] = measured here: BGB IC40 combination, at 0.05 µM
[26] = measured here: with BGB IC20 combination, at 0.5 µM
[27] = measured here: with cisplatin IC20 combination, at 0.5 µM

NC(=O)NO
inhibition ([1]; at 0.5 µM): 5.4% (inactive)
inhibition [1, 11]: 5.3%
inhibition [1, 12]: -10.2%
inhibition ([2]; at 0.5 µM): 11.7% (inactive)
inhibition [2, 13]: 8.29%
inhibition [2, 14]: 17%
inhibition ([3]; at 0.5 µM): -8.14% (inactive)
inhibition [3, 15]: -5.6%
inhibition [3, 16]: -2.86%
inhibition [3, 17]: -19.6%
inhibition [3, 18]: 19.7%
inhibition [4, 19]: 13.1%
inhibition ([4]; at 0.5 µM): 4.57% (inactive)
inhibition [4, 20]: 15.7%
inhibition [5]: -3.17% (inactive)
inhibition [5, 21]: -6.58%
inhibition [5, 22]: 5.32%
inhibition ([6]; at 0.5 µM): 3.97% (inactive)
inhibition [6, 23]: 0.756%
inhibition ([6]; cisplatin combination, at 5 µM): -27.3%
inhibition [6, 24]: 10.1%
inhibition ([6]; single agent, at 5 µM): 1.06%
inhibition ([7]; at 0.5 µM): 12.5% (inactive)
inhibition ([7]; cisplatin combo, at 5 µM): 15.7%
inhibition [7, 25]: -13.6%
inhibition [7, 13]: 28.2%
inhibition ([7]; single agent, at 5 µM): -32.4%
inhibition ([8]; at 0.5 µM): -15.5% (inactive)
inhibition [8, 26]: 6.18%
inhibition [8, 27]: -26.4%
inhibition ([8]; single agent, at 0.05 µM): -10.2%
inhibition ([8]; single agent, at 5 µM): -5.37%

O=c1c(O)c(-c2ccc(O)c(O)c2)oc2cc(O)cc(O)c12
inhibition ([1]; at 0.5 µM): -3.55% (inactive)
inhibition [1, 11]: -4.11%
inhibition [1, 12]: -12.6%
inhibition ([2]; at 0.5 µM): 0.78% (inactive)
inhibition [2, 13]: 12%
inhibition [2, 14]: 15.1%
inhibition ([3]; at 0.5 µM): 0.09% (inactive)
inhibition [3, 15]: -0.722%
inhibition [3, 16]: 15.2%
inhibition [3, 17]: -5.24%
inhibition [3, 18]: 12.3%
inhibition [4, 19]: 2.88%
inhibition ([4]; at 0.5 µM): -10.1% (inactive)
inhibition [4, 20]: 11.4%
inhibition [5]: -9.12% (inactive)
inhibition [5, 21]: -6.54%
inhibition [5, 22]: -19%
inhibition ([6]; at 0.5 µM): 11.1% (inactive)
inhibition [6, 23]: -4.44%
inhibition ([6]; cisplatin combination, at 5 µM): -18.7%
inhibition [6, 24]: 37.6%
inhibition ([6]; single agent, at 5 µM): -1.38%
inhibition ([7]; at 0.5 µM): 8.96% (inactive)
inhibition ([7]; cisplatin combo, at 5 µM): -16.5%
inhibition [7, 25]: 7.33%
inhibition [7, 13]: 6.44%
inhibition ([7]; single agent, at 5 µM): 2.31%
inhibition ([8]; at 0.5 µM): -39.9% (inactive)
inhibition [8, 26]: -11.9%
inhibition [8, 27]: -53.9%
inhibition ([8]; single agent, at 0.05 µM): 57.4%
inhibition ([8]; single agent, at 5 µM): 8.34%

CCN1CCN(c2cc3c(cc2F)c(=O)c(C(=O)O)cn3C2CC2)CC1
inhibition ([1]; at 0.5 µM): -2.08% (inactive)
inhibition [1, 11]: -31.5%
inhibition [1, 12]: -8.73%
inhibition ([2]; at 0.5 µM): -19.4% (inactive)
inhibition [2, 13]: -28.5%
inhibition [2, 14]: -100%
inhibition ([3]; at 0.5 µM): -32.9% (inactive)
inhibition [3, 15]: -15.3%
inhibition [3, 16]: -31.3%
inhibition [3, 17]: -56.8%
inhibition [3, 18]: -40.4%
inhibition [4, 19]: -7.62%
inhibition ([4]; at 0.5 µM): -4.92% (inactive)
inhibition [4, 20]: -6.59%
inhibition [5]: -1.67% (inactive)
inhibition [5, 21]: -3.12%
inhibition [5, 22]: -14.1%
inhibition ([6]; at 0.5 µM): -38.8% (inactive)
inhibition [6, 23]: -21.3%
inhibition ([6]; cisplatin combination, at 5 µM): -23.4%
inhibition [6, 24]: -13.2%
inhibition ([6]; single agent, at 5 µM): -37.9%
inhibition ([7]; at 0.5 µM): -17.8% (inactive)
inhibition ([7]; cisplatin combo, at 5 µM): -22.9%
inhibition [7, 25]: -24.4%
inhibition [7, 13]: -16%
inhibition ([7]; single agent, at 5 µM): -19.4%
inhibition ([8]; at 0.5 µM): 13.5% (inactive)
inhibition [8, 26]: 6.58%
inhibition [8, 27]: 15.1%
inhibition ([8]; single agent, at 0.05 µM): -0.132%
inhibition ([8]; single agent, at 5 µM): 12.7%
log fold change Tl+ flux [9]: -0.0402 (inactive)
log fold change Tl+ flux [10]: 0.00744 (inactive)
